The supplement of paper PMC12282887
± gives the standard deviation of the averaged measurements.

Columns and labels:
Experiment in all cases: promoter activity interaction Z-score (Lux/OD deviation from empty-vector control); higher = stronger promoter induction by the compound
[1] = tested on: E. coli BW25113 acrABp lux reporter
Method in brief: (§1)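 E. coli BW25113 (wild type or marA, soxS or rob deletion) carrying low-copy luxCDABE promoter reporters grew in 40 µl LB Lennox in 384-well plates at 37°C. Each compound was tested at four 1:2 dilutions in biological duplicates. OD600 and luminescence were read every 30 min for 12 h. Areas were taken over 0–8 h (wild type) or 1–9 h (mutants), and wells below 10% of median growth area were removed. The score is the Z-transformed residual of growth-normalised luminescence fitted against the empty-vector control.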

[2] = tested on: E. coli BW25113 marRABp lux reporter
Method in brief: as §1

[3] = tested on: E. coli BW25113 micFp lux reporter
Method in brief: as §1

[4] = tested on: E. coli BW25113 ompFp lux reporter
Method in brief: as §1

[5] = tested on: E. coli BW25113 robp lux reporter
Method in brief: as §1

[6] = tested on: E. coli BW25113 soxSp lux reporter
Method in brief: as §1

[7] = tested on: E. coli BW25113 tolCp lux reporter
Method in brief: as §1

[8] = 0.0012 µg/ml, genetic background: wild type
[9] = 0.0012 µg/ml, genetic background: ΔmarA
[10] = 0.0012 µg/ml, genetic background: Δrob
[11] = 0.0012 µg/ml, genetic background: ΔsoxS
[12] = 0.0025 µg/ml, genetic background: wild type
[13] = 0.0025 µg/ml, genetic background: ΔmarA
[14] = 0.0025 µg/ml, genetic background: Δrob
[15] = 0.0025 µg/ml, genetic background: ΔsoxS
[16] = 0.005 µg/ml, genetic background: wild type
[17] = 0.005 µg/ml, genetic background: ΔmarA
[18] = 0.005 µg/ml, genetic background: Δrob
[19] = 0.005 µg/ml, genetic background: ΔsoxS
[20] = 0.0099 µg/ml, genetic background: wild type
[21] = 0.0099 µg/ml, genetic background: ΔsoxS
[22] = 0.0099 µg/ml, genetic background: ΔmarA
[23] = 0.0099 µg/ml, genetic background: Δrob
[24] = 1.8 µg/ml, genetic background: wild type
[25] = 1.8 µg/ml, genetic background: ΔmarA
[26] = 1.8 µg/ml, genetic background: Δrob
[27] = 1.8 µg/ml, genetic background: ΔsoxS
[28] = 3.7 µg/ml, genetic background: wild type
[29] = 3.7 µg/ml, genetic background: ΔmarA
[30] = 3.7 µg/ml, genetic background: Δrob
[31] = 3.7 µg/ml, genetic background: ΔsoxS
[32] = 7.3 µg/ml, genetic background: wild type
[33] = 7.3 µg/ml, genetic background: ΔmarA
[34] = 7.3 µg/ml, genetic background: Δrob
[35] = 7.3 µg/ml, genetic background: ΔsoxS
[36] = 14.7 µg/ml, genetic background: wild type

Question: Which results are given for `O=C(O)c1cn(C2CC2)c2cc(N3CCNCC3)c(F)cc2c1=O` [Ciprofloxacin]?
Answer: promoter activity interaction Z-score [1, 8]: -0.0508 ± 0.0034; promoter activity interaction Z-score [1, 9]: 0.353 ± 0.13; promoter activity interaction Z-score [1, 10]: 0.173 ± 0.043; promoter activity interaction Z-score [1, 11]: 0.42 ± 0.15; promoter activity interaction Z-score [1, 12]: 0.086 ± 0.043; promoter activity interaction Z-score [1, 13]: 0.398 ± 0.6; promoter activity interaction Z-score [1, 14]: 0.0723 ± 0.032; promoter activity interaction Z-score [1, 15]: 0.345 ± 0.36; promoter activity interaction Z-score [1, 16]: -0.0602 ± 0.085; promoter activity interaction Z-score [1, 17]: 0.14 ± 0.38; promoter activity interaction Z-score [1, 18]: -0.262 ± 0.024; promoter activity interaction Z-score [1, 19]: 0.245 ± 0.15; promoter activity interaction Z-score [1, 20]: 3.2 ± 0.99; promoter activity interaction Z-score [2, 8]: -0.376 ± 0.019; promoter activity interaction Z-score [2, 9]: -0.0878 ± 0.24; promoter activity interaction Z-score [2, 10]: -0.0711 ± 0.075; promoter activity interaction Z-score [2, 11]: 0.251 ± 0.081; promoter activity interaction Z-score [2, 12]: -0.228 ± 0.28; promoter activity interaction Z-score [2, 13]: -0.253 ± 0.031; promoter activity interaction Z-score [2, 14]: -0.0459 ± 0.41; promoter activity interaction Z-score [2, 15]: 0.188 ± 0.098; promoter activity interaction Z-score [2, 16]: -0.472 ± 0.005; promoter activity interaction Z-score [2, 17]: -0.302 ± 0.12; promoter activity interaction Z-score [2, 18]: -0.138 ± 0.072; promoter activity interaction Z-score [2, 19]: 0.0987 ± 0.0052; promoter activity interaction Z-score [2, 20]: 2.5 ± 0.32; promoter activity interaction Z-score [2, 21]: 4.16; promoter activity interaction Z-score [3, 8]: -0.234 ± 0.19; promoter activity interaction Z-score [3, 9]: 0.0327 ± 0.0091; promoter activity interaction Z-score [3, 10]: -0.0152 ± 0.072; promoter activity interaction Z-score [3, 11]: 0.0125 ± 0.049; promoter activity interaction Z-score [3, 12]: -0.177 ± 0.22; promoter activity interaction Z-score [3, 13]: 0.0702 ± 0.0035; promoter activity interaction Z-score [3, 14]: 0.0396 ± 0.11; promoter activity interaction Z-score [3, 15]: 0.236 ± 0.43; promoter activity interaction Z-score [3, 16]: 0.0988 ± 0.0042; promoter activity interaction Z-score [3, 17]: 0.222 ± 0.086; promoter activity interaction Z-score [3, 18]: 0.149 ± 0.08; promoter activity interaction Z-score [3, 19]: 0.0364 ± 0.036; promoter activity interaction Z-score [3, 20]: -0.518 ± 0.27; promoter activity interaction Z-score [3, 22]: -0.126 ± 0.0091; promoter activity interaction Z-score [3, 23]: -0.163; promoter activity interaction Z-score [3, 21]: -0.0606 ± 0.43; promoter activity interaction Z-score [4, 8]: -0.438 ± 0.12; promoter activity interaction Z-score [4, 9]: -0.0468 ± 0.33; promoter activity interaction Z-score [4, 10]: -0.155 ± 0.71; promoter activity interaction Z-score [4, 11]: 0.116 ± 0.044; promoter activity interaction Z-score [4, 12]: -0.471 ± 0.096; promoter activity interaction Z-score [4, 13]: -0.00111 ± 0.52; promoter activity interaction Z-score [4, 14]: -0.691 ± 0.58; promoter activity interaction Z-score [4, 15]: 0.136 ± 0.14; promoter activity interaction Z-score [4, 16]: -0.511 ± 0.028; promoter activity interaction Z-score [4, 17]: -0.0342 ± 0.14; promoter activity interaction Z-score [4, 18]: -0.495 ± 0.56; promoter activity interaction Z-score [4, 19]: -0.279 ± 0.43; promoter activity interaction Z-score [4, 20]: -0.587 ± 0.72; promoter activity interaction Z-score [5, 8]: 0.0678 ± 0.12; promoter activity interaction Z-score [5, 9]: 0.253 ± 0.13; promoter activity interaction Z-score [5, 10]: 0.0957 ± 0.66; promoter activity interaction Z-score [5, 11]: 1.22 ± 0.77; promoter activity interaction Z-score [5, 12]: 0.3 ± 0.26; promoter activity interaction Z-score [5, 13]: -0.0277 ± 0.16; promoter activity interaction Z-score [5, 14]: 0.0548 ± 0.78; promoter activity interaction Z-score [5, 15]: 1.24 ± 1.1; promoter activity interaction Z-score [5, 16]: 0.247 ± 0.46; promoter activity interaction Z-score [5, 17]: 0.267 ± 0.41; promoter activity interaction Z-score [5, 18]: -0.0594 ± 0.79; promoter activity interaction Z-score [5, 19]: 0.171 ± 0.16; promoter activity interaction Z-score [5, 20]: -0.624 ± 0.76; promoter activity interaction Z-score [5, 22]: -0.611; promoter activity interaction Z-score [6, 8]: -0.0335 ± 0.15; promoter activity interaction Z-score [6, 9]: 0.12 ± 0.047; promoter activity interaction Z-score [6, 10]: 0.0163 ± 0.22; promoter activity interaction Z-score [6, 11]: 0.466 ± 0.26; promoter activity interaction Z-score [6, 12]: -0.17 ± 0.048; promoter activity interaction Z-score [6, 13]: 0.0948 ± 0.18; promoter activity interaction Z-score [6, 14]: -0.0974 ± 0.25; promoter activity interaction Z-score [6, 15]: 0.326 ± 0.014; promoter activity interaction Z-score [6, 16]: 0.14 ± 0.19; promoter activity interaction Z-score [6, 17]: 0.125 ± 0.098; promoter activity interaction Z-score [6, 18]: 0.0524 ± 0.27; promoter activity interaction Z-score [6, 19]: 0.682 ± 0.7; promoter activity interaction Z-score [6, 20]: 0.127 ± 0.063; promoter activity interaction Z-score [6, 22]: 0.0874 ± 0.13; promoter activity interaction Z-score [6, 23]: -0.378 ± 0.17; promoter activity interaction Z-score [6, 21]: 3.89 ± 2.3; promoter activity interaction Z-score [7, 8]: 0.3 ± 0.42; promoter activity interaction Z-score [7, 9]: 0.215 ± 0.83; promoter activity interaction Z-score [7, 10]: -0.563 ± 1; promoter activity interaction Z-score [7, 11]: 0.363 ± 0.45; promoter activity interaction Z-score [7, 12]: 0.307 ± 0.13; promoter activity interaction Z-score [7, 13]: -0.633 ± 0.058; promoter activity interaction Z-score [7, 14]: -0.452 ± 0.41; promoter activity interaction Z-score [7, 15]: 0.599 ± 0.74; promoter activity interaction Z-score [7, 16]: 0.224 ± 0.038; promoter activity interaction Z-score [7, 17]: 0.452 ± 0.24; promoter activity interaction Z-score [7, 18]: -0.267 ± 1.4; promoter activity interaction Z-score [7, 19]: 0.965 ± 0.61; promoter activity interaction Z-score [7, 20]: -0.238 ± 0.84; promoter activity interaction Z-score [7, 22]: 0.207 ± 0.2; promoter activity interaction Z-score [7, 23]: -2.22 ± 0.97; promoter activity interaction Z-score [7, 21]: 1.85 ± 0.19

Question: `CC[C@H]1OC(=O)[C@H](C)[C@@H](O[C@H]2C[C@@](C)(OC)[C@@H](O)[C@H](C)O2)[C@H](C)[C@@H](O[C@@H]2O[C@H](C)C[C@H](N(C)C)[C@H]2O)[C@](C)(O)C[C@@H](C)C(=O)[C@H](C)[C@@H](O)[C@]1(C)O` [Erythromycin] was tested. Which “promoter activity interaction Z-score” value [1, 24] did it give?
Answer: Its value is 0.453 ± 0.14.

Question: What about the “promoter activity interaction Z-score” value [1, 25] of the same compound?
Answer: Its value is 0.681 ± 0.23.

Question: And the “promoter activity interaction Z-score” value [1, 26]?
Answer: The value was 0.159 ± 0.56.

Question: What about the “promoter activity interaction Z-score” value [1, 27] of the same compound?
Answer: The value was 0.201 ± 0.23.

Question: What about the “promoter activity interaction Z-score” value [1, 28] of the same compound?
Answer: The value was 0.762 ± 0.17.

Question: What about the “promoter activity interaction Z-score” value [1, 29] of the same compound?
Answer: Its value is -1.09 ± 0.061.

Question: What about the “promoter activity interaction Z-score” value [1, 30] of the same compound?
Answer: The value was 0.417 ± 0.063.

Question: What about the “promoter activity interaction Z-score” value [1, 31] of the same compound?
Answer: The value was 1.35 ± 1.5.

Question: And the “promoter activity interaction Z-score” value [1, 32]?
Answer: Its value is 1.66 ± 0.12.

Question: And the “promoter activity interaction Z-score” value [1, 33]?
Answer: Its value is -0.406 ± 0.24.

Question: What about the “promoter activity interaction Z-score” value [1, 34] of the same compound?
Answer: Its value is 1.7 ± 0.48.

Question: And the “promoter activity interaction Z-score” value [1, 35]?
Answer: The value was 2.23 ± 1.1.

Question: What about the “promoter activity interaction Z-score” value [1, 36] of the same compound?
Answer: The value was 7.47 ± 0.26.

Question: What about the “promoter activity interaction Z-score” value [3, 24] of the same compound?
Answer: Its value is 0.913 ± 0.45.

Question: And the “promoter activity interaction Z-score” value [3, 25]?
Answer: Its value is -0.122 ± 0.027.

Question: What about the “promoter activity interaction Z-score” value [3, 26] of the same compound?
Answer: Its value is -0.273 ± 0.066.

Question: What about the “promoter activity interaction Z-score” value [3, 27] of the same compound?
Answer: Its value is 0.0903 ± 0.17.

Question: And the “promoter activity interaction Z-score” value [3, 28]?
Answer: Its value is 0.742 ± 0.35.

Question: And the “promoter activity interaction Z-score” value [3, 29]?
Answer: Its value is -0.1986 ± 0.0018.

Question: What about the “promoter activity interaction Z-score” value [3, 30] of the same compound?
Answer: The value was -0.176 ± 0.13.

Question: What about the “promoter activity interaction Z-score” value [3, 31] of the same compound?
Answer: Its value is 0.695 ± 0.24.

Question: And the “promoter activity interaction Z-score” value [3, 32]?
Answer: Its value is 0.748 ± 0.99.

Question: What about the “promoter activity interaction Z-score” value [3, 33] of the same compound?
Answer: Its value is -0.167 ± 0.085.

Question: And the “promoter activity interaction Z-score” value [3, 34]?
Answer: The value was -0.148 ± 0.073.

Question: What about the “promoter activity interaction Z-score” value [3, 35] of the same compound?
Answer: Its value is -0.224 ± 0.12.

Question: What about the “promoter activity interaction Z-score” value [3, 36] of the same compound?
Answer: The value was -1.13 ± 0.77.

Question: What about the “promoter activity interaction Z-score” value ([3]; 14.7 µg/ml, genetic background: ΔmarA) of the same compound?
Answer: The value was -0.537 ± 0.026.

Question: What about the “promoter activity interaction Z-score” value ([3]; 14.7 µg/ml, genetic background: ΔsoxS) of the same compound?
Answer: Its value is -0.792 ± 0.2.

Question: What about the “promoter activity interaction Z-score” value [4, 24] of the same compound?
Answer: Its value is 0.573 ± 0.45.

Question: What about the “promoter activity interaction Z-score” value [4, 25] of the same compound?
Answer: Its value is 0.458 ± 0.21.
